Measurements as given in the supplement of paper PMC6555819.

The sequences below were run on VDR:RXRa (NR concentration 270 nM, RXRa partner concentration 90 nM) (assay: PBM binding z-score (relative to random genomic background probes); higher = stronger binding; sequences stand for … in GC…GCGATTGACAGCGTAGAATGAAGG).
Method: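 Protein-binding microarray (Agilent 4x180K custom design, double-stranded 60-nt probes: 5' GC cap, 34-nt variable region, 24-nt constant primer region; full probe sequence given). Purified or IVT nuclear receptor:RXRα heterodimers (3:1 NR:RXRα, mostly 270:90 nM) or homodimers were incubated for 1 h in PBS with 2% milk and no ligand, then detected with Alexa488 antibodies. Fluorescence from o1-orientation probes (~5 replicates averaged) was converted to z-scores against 500 random hg19 background probes. Variable regions are seed direct-repeat (DR0–DR5) sites, all their single-nucleotide variants and half-site ablations.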

Row | Sequence | PBM binding z-score
1 | AGTCAAAGTTCATCTAGGTAACATAAGATATGCT | 5.33
2 | CCTTACGGGTCAAGGTTATAGCCCGGGTGGTACG | 3.31
3 | ATATGTAGGTTAGCTGGGGTCATTCACACTAGGC | 6.32
4 | TCTAGTTGGTCAAAGGTCACGCACTCGAAATGCG | 6.05
5 | GCTAGTTGGTCAGTAAAATGTCACACACCGGTCG | -0.0389
6 | TAGCCTAAGTCATGCGGGCCAGTATAGTGTCGGC | -0.392
7 | GATATAGGGTCAGCTAGAGGCCAGAGTATGGAAA | 3.42
8 | GCTTACAGGTCAAAGGTTATAGCATGAATAGAAT | 5.51
9 | CGAACGAGGTCAAAGGACAGTGAAAGGCGACGTA | 5.02
10 | CAAACTAGGTCAAAAGGTCAAAGTCCGCTTCCCG | 6.32
11 | AGTCAAAGTTCAGGACGACGTAACGTAAAGCACG | 2.18
12 | ATCGAAAGGTCGTGAGGTAAGTATACAGAAAGGC | 3.44
13 | CGTCAAAGATCAAGGTAACGTAACAGAAAGCAGC | -0.129
14 | TGTATGAGGTTAAAGATCAGGGAACGTGGCGTCG | 2.15
15 | ATCGAAAGGTCAAGGTGAGTATAGAGAAAGGGAA | 5.32
16 | CCTTACGGGTCACTCCAGGTCATAGCATCGGAGT | 5.95
17 | CAAACTAGTTCAAGAGGTCAAAGTCCGCTTCCCG | 5.54
18 | ACTCGGTGGACAAAGGTCAGAGCTACGCCAGTGA | 2.91
19 | TCTGCTAGGTCAACGTTGGTCAGCTAATCTGCTA | 1.46
20 | AGAATGAGGTTAAGTTCAGGGAAACAGAATACAT | 3.33
